Assay results reported in PubChem BioAssay (EPA / NIEHS).
Activity calls are given as the source filed them. The calls were made as follows: active = hit-call score of the fitted dose curve at least 0.9, where 1 is the maximum; inactive = score below 0.9.

Columns and labels:
[1] = ATG_CRE_CIS: Attagene CIS-FACTORIAL HepG2 Assay for human cAMP Responsive Element (CRE) binding protein 3 (AID 2282926); settings: HepG2 CRE cis-reporter, Attagene multiplexed mRNA; actives raise or lower the signal
In short: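 HepG2 cells transiently transfected with cis-element-driven multiple reporter transcription units; CRE reporter mRNA measured 24 h after dosing by RT-PCR, 6-FAM labelling, HpaI digestion and capillary electrophoresis. Bidirectional fit versus DMSO baseline.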

[2] = target: CCAAT/enhancer-binding protein beta (Homo sapiens) (UniProt P17676); assay: ATG_C_EBP_CIS: Attagene CIS-FACTORIAL HepG2 Assay for human CCAAT/Enhancer Binding Protein (C/EBP) beta (AID 2282927); settings: HepG2 Attagene cis-factorial transcription factor reporter; actives raise or lower the signal
Chain of CCAAT/enhancer-binding protein beta (Homo sapiens) (P17676 whole entry, looked up): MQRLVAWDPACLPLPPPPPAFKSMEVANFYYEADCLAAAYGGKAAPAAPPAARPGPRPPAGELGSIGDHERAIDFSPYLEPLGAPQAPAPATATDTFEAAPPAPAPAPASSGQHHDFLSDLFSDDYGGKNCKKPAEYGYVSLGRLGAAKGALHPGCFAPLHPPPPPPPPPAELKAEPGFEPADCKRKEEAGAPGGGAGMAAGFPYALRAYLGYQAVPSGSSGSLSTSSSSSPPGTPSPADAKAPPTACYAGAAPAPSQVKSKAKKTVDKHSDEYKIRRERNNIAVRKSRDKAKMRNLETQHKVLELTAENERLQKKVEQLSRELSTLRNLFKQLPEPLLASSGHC
In short: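 Transiently transfected HepG2 (MRTU library, endogenous TF-driven promoters); 24 h dosing; total RNA → oligo(dT) RT → PCR → 6-FAM primer extension → HpaI digest → CE; fit bidirectionally vs DMSO.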

[3] = ATG_CMV_CIS: Attagene CIS-FACTORIAL HepG2 Assay for human CMV (Internal Marker) (AID 2282928); settings: HepG2 CMV promoter reporter, transcription factor profiling; actives raise or lower the signal;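 also: endpoint acts as a background internal control marker rather than a target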
In short: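 Endogenous transcription factor activity read in HepG2 via transfected cis-promoter reporter units. After 24 h dosing, reporter mRNA measured by RT-PCR/capillary electrophoresis; gain or loss of signal fit relative to DMSO.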

[4] = ATG_DR4_LXR_CIS: Attagene CIS-FACTORIAL HepG2 Assay for human Liver X Receptor (LXR), DR4 submotif (AID 2282929); settings: HepG2 Attagene DR4 cis-reporter, mRNA transcription; actives raise or lower the signal
In short: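 Readout: reporter transcript fluorescence after RT-PCR and capillary electrophoresis, fitted bidirectionally against DMSO controls. Human HepG2 liver cells carried transiently transfected multiplexed reporter constructs; endogenous transcription factor activity measured 24 h post-dosing.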

[5] = target: Aryl hydrocarbon receptor (Homo sapiens) (UniProt P35869); assay: ATG_Ahr_CIS: Attagene CIS-FACTORIAL HepG2 Assay for human Aryl Hydrocarbon Receptor (Ahr) (AID 2282930); settings: HepG2 AhR cis-factorial reporter transcription; actives raise or lower the signal
Chain of Aryl hydrocarbon receptor (Homo sapiens) (P35869 whole entry, looked up): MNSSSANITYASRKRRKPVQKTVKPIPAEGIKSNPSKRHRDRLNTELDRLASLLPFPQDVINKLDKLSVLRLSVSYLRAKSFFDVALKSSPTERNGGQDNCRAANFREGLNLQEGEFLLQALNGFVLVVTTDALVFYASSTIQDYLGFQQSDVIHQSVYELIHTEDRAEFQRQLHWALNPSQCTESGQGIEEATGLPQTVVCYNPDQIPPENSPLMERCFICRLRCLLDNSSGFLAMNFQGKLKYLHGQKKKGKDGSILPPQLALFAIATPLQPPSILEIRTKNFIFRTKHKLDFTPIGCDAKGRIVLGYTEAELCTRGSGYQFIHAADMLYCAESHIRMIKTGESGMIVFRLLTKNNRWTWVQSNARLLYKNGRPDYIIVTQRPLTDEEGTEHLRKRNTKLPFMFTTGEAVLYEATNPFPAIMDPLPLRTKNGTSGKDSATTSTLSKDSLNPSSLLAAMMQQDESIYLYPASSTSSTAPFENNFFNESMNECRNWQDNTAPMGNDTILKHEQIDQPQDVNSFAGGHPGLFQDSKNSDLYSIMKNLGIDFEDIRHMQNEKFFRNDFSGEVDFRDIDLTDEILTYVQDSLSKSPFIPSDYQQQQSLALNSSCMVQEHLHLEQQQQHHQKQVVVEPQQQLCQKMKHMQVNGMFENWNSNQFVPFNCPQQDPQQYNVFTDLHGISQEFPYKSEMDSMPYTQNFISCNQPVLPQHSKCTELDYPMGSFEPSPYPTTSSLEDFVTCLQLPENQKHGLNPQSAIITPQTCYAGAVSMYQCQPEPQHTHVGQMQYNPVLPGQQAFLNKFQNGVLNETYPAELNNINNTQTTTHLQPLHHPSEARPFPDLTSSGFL
In short: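 Read-out: reporter mRNA quantified by RT-PCR with fluorescent primer extension and capillary electrophoresis. Human HepG2 liver cells carried transfected cis-promoter reporter units and were exposed to chemical for 24 h; gain or loss fitted relative to DMSO.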

[6] = ATG_AP_1_CIS: Attagene CIS-FACTORIAL HepG2 Assay for human Activator Protein 1 (AP-1) (AID 2282931); settings: HepG2 Attagene cis-factorial AP-1 reporter mRNA; actives raise or lower the signal
In short: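 Reporter transcripts were measured 24 h after dosing by RT-PCR and capillary electrophoresis of fluorescent fragments. Cells: HepG2 carrying transfected cis-regulated reporter constructs reading endogenous factor activity. Gain or loss fitted against DMSO.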

[7] = ATG_AP_2_CIS: Attagene CIS-FACTORIAL HepG2 Assay for human Activator Protein 2 (AP-2) (AID 2282932); settings: HepG2 AP-2 cis-reporter, Attagene transcription factor profiling; actives raise or lower the signal
In short: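 HepG2 cells transiently transfected with cis-element reporter units and exposed for 24 h. Reporter mRNA measured by RT-PCR, FAM labelling, HpaI digestion and capillary electrophoresis. Changes in either direction fitted relative to DMSO.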

[8] = ATG_BRE_CIS: Attagene CIS-FACTORIAL HepG2 Assay for human Bone Morphogenetic Protein (BMP) Response Element (BRE) (AID 2282933); settings: HepG2 BMP response element reporter, Attagene transcription factor profiling; actives raise or lower the signal
In short: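 Gain- or loss-of-signal was derived by bidirectional fitting against DMSO controls. The signal came from reporter mRNA, measured by RT-PCR and capillary electrophoresis, in HepG2 cells transiently carrying multiple reporter units and dosed for 24 h.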

[9] = target: Retinoic acid receptor alpha (Homo sapiens) (UniProt P10276); assay: ATG_DR5_RAR_CIS: Attagene CIS-FACTORIAL HepG2 Assay for human Retinoic Acid Receptor Alpha (RARE), DR5 submotif (AID 2282934); settings: HepG2 Attagene cis-factorial RARE DR5 reporter, mRNA; actives raise or lower the signal
Chain of Retinoic acid receptor alpha (Homo sapiens) (P10276 whole entry, looked up): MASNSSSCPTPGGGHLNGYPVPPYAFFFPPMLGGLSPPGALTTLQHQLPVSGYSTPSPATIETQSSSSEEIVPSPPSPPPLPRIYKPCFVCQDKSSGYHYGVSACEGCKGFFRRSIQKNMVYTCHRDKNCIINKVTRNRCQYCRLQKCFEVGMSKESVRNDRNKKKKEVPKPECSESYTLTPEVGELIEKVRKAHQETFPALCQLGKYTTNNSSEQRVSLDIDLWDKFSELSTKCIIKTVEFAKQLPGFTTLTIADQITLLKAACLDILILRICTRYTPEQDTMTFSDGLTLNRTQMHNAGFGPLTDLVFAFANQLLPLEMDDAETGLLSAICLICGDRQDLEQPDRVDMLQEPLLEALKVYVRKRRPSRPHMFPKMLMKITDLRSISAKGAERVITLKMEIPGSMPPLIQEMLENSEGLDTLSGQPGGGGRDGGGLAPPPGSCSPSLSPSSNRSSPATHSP
In short: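 Read-out: DR5-driven reporter transcript measured by RT-PCR, 6-FAM primer extension, HpaI digest and capillary electrophoresis. Human HepG2 liver cells carry transiently transfected cis-element reporter constructs; dosing lasts 24 h. Gain or loss of signal fitted against DMSO baseline.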

[10] = target: Transcription factor E2F1 (Homo sapiens) (UniProt Q01094); assay: ATG_E2F_CIS: Attagene CIS-FACTORIAL HepG2 Assay for human E2F Transcription Factor 1 (AID 2282935); settings: HepG2 Attagene cis-reporter, E2F reporter RNA transcripts; actives raise or lower the signal
Chain of Transcription factor E2F1 (Homo sapiens) (Q01094 whole entry, looked up): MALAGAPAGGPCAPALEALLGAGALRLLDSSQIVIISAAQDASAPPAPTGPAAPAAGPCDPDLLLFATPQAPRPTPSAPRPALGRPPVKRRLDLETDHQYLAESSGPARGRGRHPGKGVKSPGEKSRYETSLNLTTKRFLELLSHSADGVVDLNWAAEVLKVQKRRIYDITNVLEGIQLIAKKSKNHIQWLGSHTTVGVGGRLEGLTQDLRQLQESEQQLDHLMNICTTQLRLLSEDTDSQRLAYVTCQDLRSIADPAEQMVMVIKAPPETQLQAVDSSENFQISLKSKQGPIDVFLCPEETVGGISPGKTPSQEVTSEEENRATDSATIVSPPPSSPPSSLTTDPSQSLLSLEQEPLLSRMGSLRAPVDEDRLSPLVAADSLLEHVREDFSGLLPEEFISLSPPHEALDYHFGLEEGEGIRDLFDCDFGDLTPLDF
In short: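 Endogenous E2F1 activity read through cis-promoter reporter units transfected into HepG2. After 24 h compound treatment, reporter mRNA measured by RT-PCR, HpaI digestion and capillary electrophoresis. Bidirectional fit versus DMSO.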

[11] = ATG_E_Box_CIS: Attagene CIS-FACTORIAL HepG2 Assay for human Enhancer Box (E-box) (AID 2282936); settings: HepG2 E-box cis-reporter transcription, actives raise or lower the signal
In short: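 HepG2 cells transiently transfected with multiplexed cis-element reporter units, dosed 24 h; reporter mRNA quantified by RT-PCR, 6-FAM labelling, HpaI digestion and capillary electrophoresis. E-box (USF1) signal fitted bidirectionally vs DMSO.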

[12] = ATG_M_61_CIS: Attagene CIS-FACTORIAL HepG2 Assay for M61 Transcription Factor (Internal Marker) (AID 2282937); settings: HepG2 Attagene CIS-FACTORIAL M61 internal marker reporter; actives raise or lower the signal
In short: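 Readout: fluorescent reporter mRNA fragments resolved by capillary electrophoresis after RT-PCR. Transiently transfected human HepG2 cells carried MRTU constructs reporting endogenous TF activity; 24 h chemical exposure; gain or loss of signal fitted relative to DMSO.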

[13] = ATG_EGR_CIS: Attagene CIS-FACTORIAL HepG2 Assay for human Early Growth Response 1 (EGR1) (AID 2282938); settings: HepG2 Attagene CIS-FACTORIAL EGR reporter mRNA; actives raise or lower the signal
In short: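 Read-out: fluorescent reporter-mRNA fragments resolved by capillary electrophoresis after RT-PCR, 24 h post-dose in transiently transfected HepG2. Endogenous transcription-factor activity reported via cis-element-regulated reporter units; gain or loss fitted relative to DMSO.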

[14] = ATG_M_19_CIS: Attagene CIS-FACTORIAL HepG2 Assay for M19 Transcription Factor (Internal Marker) (AID 2282939); settings: HepG2 Attagene CIS-FACTORIAL M19 internal marker reporter; actives raise or lower the signal
In short: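 Following a 24 h exposure, RNA from transfected HepG2 cells was reverse-transcribed, PCR-amplified with reporter-specific primers, end-labelled with 6-FAM and HpaI-digested before capillary separation. Values represent gain or loss versus DMSO.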

[15] = ATG_Ets_CIS: Attagene CIS-FACTORIAL HepG2 Assay for human Erythroblast Transformation Specific (ETS) (AID 2282941); settings: HepG2 ETS cis-reporter transcription, actives raise or lower the signal
In short: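 Steps: transfect HepG2 with multiple reporter units; treat compound 24 h; isolate RNA, DNase-treat, reverse-transcribe; PCR-amplify, label with 6-FAM, digest with HpaI; separate by capillary electrophoresis. Activity fitted both directions versus DMSO.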

[16] = target: Hepatocyte nuclear factor 3-beta (Homo sapiens) (UniProt Q9Y261); assay: ATG_FoxA2_CIS: Attagene CIS-FACTORIAL HepG2 Assay for human Forkhead box A2 (FOXA2) (AID 2282942); settings: HepG2 cis-reporter transcription factor activity, 24 h; actives raise or lower the signal
Chain of Hepatocyte nuclear factor 3-beta (Homo sapiens) (Q9Y261 whole entry, looked up): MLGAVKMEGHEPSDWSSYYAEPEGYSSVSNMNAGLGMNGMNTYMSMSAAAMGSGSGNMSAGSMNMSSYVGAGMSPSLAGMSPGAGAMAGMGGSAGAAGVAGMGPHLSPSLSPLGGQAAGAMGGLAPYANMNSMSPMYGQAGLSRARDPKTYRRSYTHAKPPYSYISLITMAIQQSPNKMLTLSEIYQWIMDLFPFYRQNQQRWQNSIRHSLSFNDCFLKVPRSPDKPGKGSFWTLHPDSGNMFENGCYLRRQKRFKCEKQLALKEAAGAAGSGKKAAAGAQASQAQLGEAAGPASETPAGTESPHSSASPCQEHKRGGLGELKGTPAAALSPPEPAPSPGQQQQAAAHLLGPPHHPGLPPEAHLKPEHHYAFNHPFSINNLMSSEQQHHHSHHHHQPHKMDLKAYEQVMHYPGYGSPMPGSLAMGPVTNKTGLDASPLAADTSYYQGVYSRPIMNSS
In short: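 Readout: fluorescent reporter transcripts resolved by capillary electrophoresis after RT-PCR. Transiently transfected HepG2, 24 h compound exposure, endogenous TF activity at cis promoter elements. Gain or loss of signal fitted relative to DMSO.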

[17] = ATG_FoxO_CIS: Attagene CIS-FACTORIAL HepG2 Assay for human Forkhead box O (FoxO) (AID 2282943); settings: HepG2 Attagene cis-reporter, FoxO element, mRNA; actives raise or lower the signal
In short: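 Read-out: fluorescence of 6-FAM-labelled reporter cDNA fragments resolved by capillary electrophoresis. Transiently transfected HepG2 cells were dosed for 24 h; activity fitted in both directions relative to DMSO controls.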

[18] = ATG_GATA_CIS: Attagene CIS-FACTORIAL HepG2 Assay for human GATA Binding Protein (AID 2282944); settings: HepG2 GATA cis-element reporter, Attagene multiplex mRNA; actives raise or lower the signal
In short: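 DMSO serves as negative control and baseline for bidirectional fitting of reporter mRNA changes. HepG2 cells bearing transiently transfected cis-promoter reporters were exposed 24 h; transcripts detected via RT-PCR and capillary electrophoresis.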

[19] = ATG_GLI_CIS: Attagene CIS-FACTORIAL HepG2 Assay for human Zinc Finger Protein GLI1 (AID 2282945); settings: HepG2, Attagene cis-factorial reporter mRNA, GLI element; actives raise or lower the signal
In short: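 Transiently transfected HepG2 cells report endogenous transcription factor activity via cis-element-driven reporter units. After 24 h compound exposure, reporter mRNA was measured by RT-PCR with capillary electrophoresis; bidirectional fitting against DMSO baseline.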

Measured: AC50

CC[N+](C)(CC)CC
inactive: all assays above

CCCCCCOC(=O)CCC
inactive: all assays above

CCCCCCCCCCCCN1CCCCCC1=O
active: [4] 18.6 µM | [6] 11.1 µM | [8] 16.4 µM | [11] 16.3 µM
inactive: all other assays above

Cc1cccc(Nc2ccccc2)c1
active: [4] 67.5 µM | [6] 139 µM | [13] 73.8 µM | [15] 154 µM
inactive: all other assays above

CC(C)C(OC(=O)c1ccccc1)C(C)(C)COC(=O)c1ccccc1 (stereo not drawn)
inactive: all assays above

c1ccc2[nH]cnc2c1
inactive: all assays above

CCCCCCCCCCCC(=O)OC[C@@H](O)[C@H]1OC[C@H](O)[C@H]1O
inactive: all assays above
